“And” between values parts separate entries of the source, which are not always exact repeats. Identical values can stand only once. The panel holds about 83,000 compounds, 20% with a hit somewhere; the sample as a whole holds those more often.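 Interpretation: 100, growth as untreated; towards 0, rising growth inhibition; 0, no net growth; 0 to -100, cell death. Compounds scoring below 10 were considered active.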 Values without a mark were called inactive. The source made the active and inactive calls.
Legend:
Test in all cases: NCI-60 one-dose screen, 48 h (100 = growth as untreated, 0 = no growth, -100 = all killed)
Conditions in all cases: 10 µM unless noted
HCT-15 colon = tested on: HCT-15 colon
HT29 colon = tested on: HT29 colon
SNB-75 CNS = tested on: SNB-75 CNS
SNB-19 CNS = tested on: SNB-19 CNS
U251 CNS = tested on: U251 CNS
PC-3 prostate = tested on: PC-3 prostate
SK-MEL-5 melanoma = tested on: SK-MEL-5 melanoma
UACC-62 melanoma = tested on: UACC-62 melanoma
LOX IMVI melanoma = tested on: LOX IMVI melanoma
SK-MEL-28 melanoma = tested on: SK-MEL-28 melanoma
SK-MEL-2 melanoma = tested on: SK-MEL-2 melanoma
EKVX NSCLC = tested on: EKVX NSCLC
SN12C renal = tested on: SN12C renal
UO-31 renal = tested on: UO-31 renal
TK-10 renal = tested on: TK-10 renal
ACHN renal = tested on: ACHN renal
CAKI-1 renal = tested on: CAKI-1 renal
A498 renal = tested on: A498 renal
CCRF-CEM leukemia = tested on: CCRF-CEM leukemia
MOLT-4 leukemia = tested on: MOLT-4 leukemia

| Structure (SMILES) | growth (HCT-15 colon) | growth (HT29 colon) | growth (SNB-75 CNS) | growth (SNB-19 CNS) | growth (U251 CNS) | growth (PC-3 prostate) | growth (SK-MEL-5 melanoma) | growth (UACC-62 melanoma) | growth (LOX IMVI melanoma) | growth (SK-MEL-28 melanoma) | growth (SK-MEL-2 melanoma) | growth (EKVX NSCLC) | growth (SN12C renal) | growth (UO-31 renal) | growth (TK-10 renal) | growth (ACHN renal) | growth (CAKI-1 renal) | growth (A498 renal) | growth (CCRF-CEM leukemia) | growth (MOLT-4 leukemia) |
| --- | --- | --- | --- | --- | --- | --- | --- | --- | --- | --- | --- | --- | --- | --- | --- | --- | --- | --- | --- | --- |
| COc1cc(C2C(C(=O)OCc3ccccc3)=C(C)Nc3nc4ccccc4n32)cc(OC)c1OC (stereo unspecified) | 24.8% | 37.3% | -38.3% (active) | 20.4% | 27% | 51.7% | 17.3% | 2.04% (active) | 12.2% | 33.9% | 47.5% | 36.8% | 37.1% | 1.37% (active) | 34.6% | -4.94% (active) | 6.89% (active) | -22.7% (active) | 41.7% | 33.2% |
| CN1CCN(C(=O)Oc2cc3c(c4ccccc24)[C@H](CCl)CN3C(=O)c2cc3cc(OCCCN4CCC4)ccc3[nH]2)[C@H]2CSSC[C@H]21 | -1.96% (active) | -1.25% (active) | -77.2% (active) | -15% (active) | 6.86% (active) | -8.67% (active) | -21.2% (active) | -81.9% (active) | -23.9% (active) | -51.1% (active) | -92.7% (active) | -38.3% (active) | -7.03% (active) | -11.4% (active) | 4.65% (active) | -11.6% (active) | 6.04% (active) | -17.6% (active) | -25.8% (active) | -11.6% (active) |
| O=CNc1ccc(-n2cnc3cc(-c4ccc(O)cc4)ccc32)cc1 | 74% | 111% | 59.3% | 88.5% | 84.6% | 88.1% | 79.4% | 99.2% | 93.7% | 92.9% | 115% | 106% | 71.7% | 61% | 108% | 65.4% | 87.3% | 135% | 76.4% | 77.3% |
| CN(C)c1nc(NCCNS(=O)(=O)c2ccc(C(=O)/C=C/c3ccc(C(F)(F)F)cc3)cc2)nc(N2CCOCC2)n1 | -78.2% (active) | -73% (active) | 59.5% | 57.8% | -85.5% (active) | -60.1% (active) | -42.8% (active) | 48.2% | -99.2% (active) | -9.43% (active) | 74.8% | 37.1% | 39.9% | -61.9% (active) | 70.4% | -33.2% (active) | -32.7% (active) | – | -29% (active) | -19.1% (active) |
| Fc1ccc(N2CC(Cn3c(C(F)(F)F)cc4c(Cl)ncnc43)C2)c(F)c1 | -76.5% (active) | -59.4% (active) | 24.6% | -39.1% (active) | -26.6% (active) | 0.119% (active) | 88.9% | 6.55% (active) | -93.6% (active) | -89.8% (active) | -78.1% (active) | 72.4% | -29.1% (active) | -92% (active) | 104% | 41.8% | 71.7% | – | -38.5% (active) | -61.3% (active) |
| CN(C)c1nc(NCCNS(=O)(=O)c2ccc(C3=Nc4c(N)nc(N)nc4NC(c4ccc(C(F)(F)F)cc4)C3)cc2)nc(N2CCOCC2)n1 (stereo unspecified) | 53.6% | 9.6% (active) | 46% | 49% | 26.6% | 24.2% | 25.5% | 51.5% | 0.0978% (active) | 57.4% | 21.8% | 38.3% | 48.1% | 74.1% | 68.9% | 77.3% | 37.1% | – | 21.8% | -5.12% (active) |
| Cc1oc(-c2ccccc2)nc1CN[C@@H]1C[C@@H]2C[C@H]([C@H]1C)C2(C)C | 18.8% | 7.34% (active) | 79.2% | 37.6% | 41.2% | 30.8% | -94.1% (active) | -32.6% (active) | -95.5% (active) | 2.07% (active) | 85.7% | 42.4% | 10.1% | 23.9% | 80.8% | 25.8% | 44.5% | – | 23.7% | 0.127% (active) |
| Nc1cccc(-n2c(COc3ccc(I)cc3)nc3ccccc32)c1 | 74.6% and 104% | 78.7% and 114% | 52.9% and 91.4% | 93.5% and 98.6% | 84.8% and 101% | 63.9% and 104% | 60% and 99.8% | 57.6% and 92.2% | 80% and 101% | 98.9% and 98.7% | 82.5% and 105% | 70.4% and 102% | 90.2% and 103% | 43.6% and 81.3% | 112% and 98.6% | 81.9% and 103% | 56.8% and 97.2% | 112% and 132% | 82.8% and 99.3% | 71.5% and 99.8% |
| COc1ccc2c(c1)N=c1c-2cc2c(O)[nH]c(=S)n2c1=O | 27.3% | 12.3% | 6.9% (active) | 59.8% | 30.9% | 37.7% | 13.5% | 34.4% | 32.6% | 72.6% | 41.9% | 48.7% | 35.6% | 47.8% | 73.5% | 44.9% | 29.7% | – | 11.1% | 35.1% |
| COc1ccc2[nH]c(=O)c(CSc3ccccc3Nc3nccc(-c4ccc(C(F)(F)F)cc4)n3)cc2c1 | 12.9% | 4.71% (active) | -5.5% (active) | 33.7% | 22.5% | 3.44% (active) | 48.8% | 47.9% | 7.62% (active) | 51.4% | 41.9% | 54.3% | -30.8% (active) | 26.9% | 97.1% | -29.4% (active) | -6.85% (active) | 39.9% | 7.12% (active) | -8.19% (active) |
| COc1c2c(c(Br)c3c1C(CCc1ccccc1)N(C)CC3)OCO2 (stereo unspecified) | 24.6% | 16.5% | 63.8% | 36.8% | 43.3% | 41.3% | 25.3% | 16.3% | 6% (active) | 19.2% | 68.6% | 36.3% | 35% | 35.9% | 70.9% | 30.3% | 36% | 82% | 30.1% | 25.3% |
| COc1c(B(O)O)cccc1-c1nc2ccc3cn[nH]c3c2c2c1CCCC2 | 54.9% | 85.8% | -17.7% (active) | 54.9% | 48.1% | 60% | 53.4% | 52.1% | 41.3% | 86.6% | 108% | 49.3% | 50.6% | 23.6% | 12% | 27.3% | -11.3% (active) | -2.36% (active) | 39.6% | 47.7% |
| S=C(NCCc1ccccc1)Nc1ccc(OCc2nc3ccc(Cl)cc3[nH]2)cc1 | 4.3% (active) | 32.2% | 33.4% | 46.7% | 16% | 39.8% | 40.8% | 34.5% | -46.3% (active) | 48% | 16.5% | 33.1% | 11.6% | 13.9% | 62.4% | 14% | 25.2% | – | 9.55% (active) | 13.8% |
| COc1c(B(O)O)cc(F)cc1-c1nc2ccc3[nH]ncc3c2c2c1COCC2 | 99.4% | 74.2% | 0.778% (active) | 32.7% | 45.4% | 83.1% | 64.6% | 68.2% | 24.2% | 61.9% | 93.9% | 75.3% | 50.3% | 55% | 14.2% | 36.4% | -12.1% (active) | – | 19.1% | 53.1% |
| N/C(=N\c1nc2ccccc2s1)NC(=O)Nc1ccccc1[N+](=O)[O-] | 5.8% (active) | -31.5% (active) | 19.5% | 21.1% | 7.5% (active) | 29.3% | -21.5% (active) | 12% | 10% | 51% | 20.5% | 38.7% | 5.63% (active) | 26.8% | 52.8% | 20.2% | 16% | – | 1.29% (active) | 15.2% |
| Oc1ccc(Cl)c(Nc2ncnc3c2cnn3CC(Cl)c2ccc(Br)cc2)c1 (stereo unspecified) | 37.9% | 57.2% | 3.71% (active) | 57.4% | 53.5% | 44.5% | 48.8% | 55.6% | 0.654% (active) | 78.4% | 84.8% | 55.4% | 43.9% | 21.3% | 47.1% | 8.02% (active) | – | 98.9% | 59.8% | 34.7% |

— PubChem BioAssay (NCI)
